Here are results for 21 molecules from PubChem BioAssay (NCI).

About 79,000 compounds went through this panel and 15% of them were active in at least one assay; those are over-represented in the sample as a whole. A number with no mark means an inactive call. Calls of active or inactive are those of the source. No stated cut-off is given here; in the data, active means growth inhibition above about 70%; inactive means the rest.

Assay [1] is described as follows: NCI Yeast Anticancer Drug Screen. Data for the rad50 strain (AID 155).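 Further: 0% = growth of vehicle-only cultures of the same strain.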 The settings on record: S. cerevisiae rad50 strain growth inhibition; at 50.0 µM; hits give high values. A digest of the protocol: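 Compounds were tested on a yeast strain with an engineered DNA damage repair alteration; the reported value is growth inhibition normalised to vehicle treatment.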

The nature of assay [2]: NCI Yeast Anticancer Drug Screen. Data for the mec2-1 strain (AID 157). The following applies: S. cerevisiae mec2-1 strain, at 50.0 µM, hits give high values. In a few lines:
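Yeast mec2-1 mutant treated with compound. Readout: growth inhibition vs vehicle controls.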

Assay [3] can be described thus: NCI Yeast Anticancer Drug Screen. Data for the sgs1 mgt1 strain (AID 161).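 Further: 0% = growth of cultures given vehicle only.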 The following applies: S. cerevisiae sgs1 mgt1 strain, at 50.0 µM, hits give high values. In a few lines: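 Test agents were incubated with a DNA-repair-mutant yeast strain. Growth was then read and compared against vehicle-treated controls.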
Assay [4] in a line: NCI Yeast Anticancer Drug Screen. Data for the cln2 rad14 strain (AID 165).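 Further: 0% = growth equal to vehicle treated cultures.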 The following applies: S. cerevisiae cln2 rad14 strain, at 50.0 µM, hits give high values. In a few lines:
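cln2 rad14 yeast strain; compound exposure; growth inhibition read vs vehicle controls.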

Assay [5] can be described thus: NCI Yeast Anticancer Drug Screen. Data for the bub3 strain (AID 167). The following applies: S. cerevisiae bub3 mutant strain, at 50.0 µM, hits give high values. A digest of the protocol: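 Growth of a checkpoint-deficient yeast mutant is measured after compound exposure. Values represent inhibition relative to vehicle.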
Assay [6] in a line: NCI Yeast Anticancer Drug Screen. Data for the mlh1 rad18 strain (AID 175). The following applies: S. cerevisiae mlh1 rad18 strain growth inhibition; at 50.0 µM; hits give high values. In a few lines:
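Yeast w/ defined DNA-repair lesions; compound exposure; growth vs vehicle controls → % inhibition.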

For the molecule `CCC1C(OC)=CC2(CC)CC1(OC)OC2=O` (stereo unspecified), the growth inhibition is -4.75% in assay [1]; -0.3% in assay [2]; -1.2% in assay [3]; -2.45% in assay [4]; 7.45% in assay [5]; -3.35% in assay [6].
As for `CC1(C)OCC(C(O)C2OC(C)(C)OC2/C=N\O)O1` (stereo unspecified), the growth inhibition was -3.9% in assay [1]; -18% in assay [2]; -0.2% in assay [3]; -0.5% in assay [4]; -1.45% in assay [5]; -17% in assay [6].
Consider `CN(C)C=Nc1cccc2cnccc12`, for which the growth inhibition in assay [1] was 24.7%; in assay [2] it was 3.4%; in assay [3] it was 14.5%; in assay [4], 21.2%; in assay [5], 13.1%; in assay [6], -16.7%.
Take `Cc1cc(Br)cc(C)c1NC(=O)C(=O)CC(=O)c1sc(-n2nc(-c3ccccc3)cc2-c2ccccc2)nc1C`: the growth inhibition in assay [1] was 5.7%; in assay [2] it was 1.75%; in assay [3], -32.5%; in assay [4] it was 28.5%; in assay [5], 33.8%; in assay [6] it was 15.7%.
On to `Cc1ccccc1C1OC2=C(Nc3ccc([N+](=O)[O-])cc3N2)C1=O` (stereo unspecified), for which the growth inhibition was 37.5% in assay [1]; 21.4% in assay [2]; 38% in assay [3]; 20.2% in assay [4]; 27.2% in assay [5]; 45.6% in assay [6].
Turning to `CCCCCC/C=C1\CCC(CN(C)C)C1=O` (stereo unspecified), the growth inhibition in assay [1] was 79.4% (active); in assay [2], 93.2% (active); in assay [3], 91.1% (active); in assay [4], 89.8% (active); in assay [5], 90.7% (active); in assay [6], 91.4% (active).
`CCCCCCCCCCCCCCCC(O)S(=O)(=O)O` (stereo unspecified): the growth inhibition in assay [1] is -27.2%; in assay [2], -24.9%; in assay [3], -10.1%; in assay [4] it was 0.55%; in assay [5] it was -29.4%; in assay [6], -23.9%.
For the molecule `O=C1OC(c2ccc(Cl)c3ccccc23)c2ccccc21` (stereo unspecified), the growth inhibition in assay [1] is 58.6%; in assay [2], 19.2%; in assay [3], 34.4%; in assay [4], 28.6%; in assay [5], 12.8%; in assay [6], 43.3%.
Take `CCCCCCCCCC(=O)N/N=C/c1cccnc1`: the growth inhibition is 88.2% (active) in assay [1]; 87% (active) in assay [2]; 95.9% (active) in assay [3]; 26.2% in assay [4]; 71.1% (active) in assay [5]; 91.3% (active) in assay [6].
Consider `Cc1cccc(C(=O)O)n1.[Cu+2]`, for which the growth inhibition in assay [1] was -20.6%; in assay [2], 7.6%; in assay [3] it was -19.4%; in assay [4], -69.9%; in assay [5], -27.6%; in assay [6], -11.6%.
Regarding `CC(=O)OCCS(=O)Cc1ccccc1` (stereo unspecified), the growth inhibition in assay [1] is -36.9%; in assay [2], -16.5%; in assay [3], -9.05%; in assay [4], -41.4%; in assay [5], 3.6%; in assay [6], 3.15%.
For `CCCCC1(NN=C2CCCCC2)C(=O)N(c2ccccc2)N(c2ccccc2)C1=O`, the growth inhibition in assay [1] was -11.2%; in assay [2] it was -6.2%; in assay [3], -0.4%; in assay [4], -0.75%; in assay [5] it was -7.4%; in assay [6] it was -8.65%.
As to `CCOC(=O)C1CN(C)C(=O)C1=O` (stereo unspecified), the growth inhibition in assay [1] was 17.2%; in assay [2], -2.4%; in assay [3] it was 16.6%; in assay [4], 2.35%; in assay [5] it was -0.05%; in assay [6], 25.9%.
Take `O=C(NCCc1ccccc1)c1c(O)c2ccccc2[nH]c1=O`: the growth inhibition in assay [1] was 5.85%; in assay [2], 11.9%; in assay [3], 23.7%; in assay [4] it was 18.2%; in assay [5], 14.1%; in assay [6], 10%.
As to `CC(=O)Nc1c(Nc2ccccc2)[nH]c(C)nc1=S`, the growth inhibition is -5.55% in assay [1]; -9.35% in assay [2]; -0.25% in assay [3]; -17.4% in assay [4]; -3.1% in assay [5]; -9.8% in assay [6].
Take `COc1ccc(CC(=O)c2c(O)c3c(c(CC=C(C)C)c2OC)OC(C)(C)C=C3)cc1`: the growth inhibition in assay [1] was 22.4%; in assay [2], -26.3%; in assay [3], -14.8%; in assay [4], 4.15%; in assay [5], -2.75%; in assay [6], 14.2%.
`O=C(/C=C/c1ccccc1Cl)c1ccc(Cl)c(Cl)c1`: the growth inhibition is 28.7% in assay [1]; 0.2% in assay [2]; 2.1% in assay [3]; 12% in assay [4]; 15.4% in assay [5]; 29.4% in assay [6].
Consider `O=c1[nH]c2cc3[nH]c(=O)c(=O)[nH]c3cc2[nH]c1=O`, for which the growth inhibition in assay [1] was -21.8%; in assay [2] it was -16.6%; in assay [3] it was -6.7%; in assay [4] it was 8.85%; in assay [5] it was -5.7%; in assay [6], -17.2%.
Consider `COc1ccc(/C=C2\C(=O)N(C(=O)c3ccc(NC(C)=O)cc3)N=C2C)cc1`, for which the growth inhibition in assay [1] was -27.6%; in assay [2], -36.2%; in assay [3], -39.2%; in assay [4] it was -0.3%; in assay [5], -20.9%; in assay [6], -41.2%.
As for `N#CCCN(N)S(=O)(=O)c1ccccc1`, the growth inhibition in assay [1] was 3.7%; in assay [2], 7.65%; in assay [3] it was 0%; in assay [4], -34.7%; in assay [5], 2.85%; in assay [6] it was -0.2%.
For the molecule `CC(/C=N/N(C)C1=NCCCN1)=N/N(C)C1=NCCCN1`, the growth inhibition is 14.3% in assay [1]; 1.6% in assay [2]; -7.35% in assay [3]; -35.6% in assay [4]; -2.55% in assay [5]; 11.2% in assay [6].
